Compound activity (PubChem)
SMN2 splice up: qHTS Assay for Enhancers of SMN2 Splice Variant Expression | HEK293 SMN2-luciferase splicing reporter, luminescence, 30-36 h | Potency, µM (doses to about 46.1 µM), for inactives: at the highest dose activity change, positive = activation, most hits filed as activators | 210,000 compounds, 2.8% hits | AID 1458, 2008; further: % of control where 0% means no effect; nearly all actives have a fitted effect of over 55% in size
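HEK293 cells carry an SMN2 minigene-luciferase reporter in which exon 7 inclusion puts luciferase in frame. Cells were seeded at 2000 cells/well, attached for 10-12 hours, then exposed to compounds for 30-36 hours at 37C before ONE-Glo luminescence.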
NPC1 promoter act: qHTS Assay for NPC1 Promoter Activators; 320,000 compounds, 2.4% hits; Potency, µM (top dose mostly 9.22 µM), inactives show top-dose activation, actives largely listed as activators; Huh7 NPC1 promoter luciferase reporter, 24 h; AID 485313, 2010; further: % of control where 0% means no effect; nearly all actives have a fitted effect of over 60% in size
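Stably transfected Huh7 (NPC1 promoter→luciferase), 1500 cells/well in Opti-MEM + 10% FBS, 2 h settle, then compound 24 h at 37 °C. Luminescence after 10 min with Amplite reagent.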
Rab9 prom act: qHTS Assay for Rab9 Promoter Activators; Huh7 Rab9 promoter-luciferase reporter, luminescence, 24 h; Potency, µM (highest dose often 9.22 µM), without a hit: top-dose activation, negative = inhibition, usual class: activators; 320,000 compounds, 2.8% hits; AID 485297, 2010; further: % of control where 0% means no effect; nearly all actives have a fitted effect of over 60% in size
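Using Huh7 cells stably transfected with Rab9 promoter–luciferase, compounds were incubated 24 h at 37 °C, 5% CO2; luciferase luminescence was read 10 min after reagent addition.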
ELG1 genotox: qHTS screen for small molecules that induce genotoxicity in human embryonic kidney (HEK293T) cells expressing luciferase-tagged ELG1. Potency, µM (titrated, usually from 46 µM), for the others: top-dose activity change, positive = activation, actives largely listed as activators. 330,000 compounds, 1.3% hits. HEK293T ELG1-luciferase reporter, luminescence, 16 h. AID 504466, 2011; further: % of control where 0% means no effect; nearly all actives have a fitted effect of over 60% in size
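After overnight (16 hr) compound treatment at 37 °C, ELG1-luciferase HEK293T cells were lysed with ONE-Glo; luminescence quantified 30 min later at room temperature.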
FLuc modulator: qHTS profiling assay for firefly luciferase inhibitor/activator using purifed enzyme and Km concentrations of substrates (counterscreen for miR-21 project); Luciferin 4-monooxygenase (Photinus pyralis), P08659; purified FLuc, Km substrates, luminescence inhibition; Potency, µM (titrated, usually from 57.5 µM), for the others: at the top dose activity change, negative = inhibition, most hits filed as inhibitors; 360,000 compounds, 6.9% hits; AID 588342, 2011;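 further: plate controls were vehicle for no effect and reference inhibitor for full effect; nearly all actives have a fitted effect of over 55% in size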
Target sequence (P08659 whole entry, looked up): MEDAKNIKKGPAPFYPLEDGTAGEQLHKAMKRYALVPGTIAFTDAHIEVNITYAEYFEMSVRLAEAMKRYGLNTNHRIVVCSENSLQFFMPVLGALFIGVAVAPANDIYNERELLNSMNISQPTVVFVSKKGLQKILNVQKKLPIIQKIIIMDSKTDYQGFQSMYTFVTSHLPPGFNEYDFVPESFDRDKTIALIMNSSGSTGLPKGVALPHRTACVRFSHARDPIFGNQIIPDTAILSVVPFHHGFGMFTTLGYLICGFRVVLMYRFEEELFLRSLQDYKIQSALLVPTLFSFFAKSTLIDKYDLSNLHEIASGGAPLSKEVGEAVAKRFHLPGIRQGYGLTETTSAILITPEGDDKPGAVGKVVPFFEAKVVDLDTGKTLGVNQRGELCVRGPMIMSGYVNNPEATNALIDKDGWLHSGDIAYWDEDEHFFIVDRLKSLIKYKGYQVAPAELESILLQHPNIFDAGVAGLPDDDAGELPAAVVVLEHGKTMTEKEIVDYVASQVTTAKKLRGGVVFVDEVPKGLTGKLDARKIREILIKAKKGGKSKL
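Purified P. pyralis luciferase (10nM final) with 10uM D-luciferin and 10uM ATP (Km levels) in 50mM Tris acetate pH 7.5, 10mM Mg acetate, 0.01% Tween-20, 0.05% BSA; qHTS 6-point titration, ~60 µM downward; luminescence read.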
uPA surface inh: qHTS for Inhibitors of Cell Surface uPA Generation. Potency, µM (series often up to 38.3 µM), without a hit: at the top dose activity change, negative = inhibition, actives largely listed as inhibitors. cell surface uPA generation assay, qHTS. 330,000 compounds, 0.31% hits. AID 540303, 2011; active means well fitted inhibition curve with a large enough effect; inconclusive means small, poorly fitted or top-dose-only effect; inactive means no such curve, though single readings can be large or run the other way; tested in mouse RAW 264.7 cells; further: on the % scale 0 is the no-effect control and ±100 the full control effect; nearly all actives have a fitted effect of over 55% in size
Starred values were filed as active, the others as inactive; ? = inconclusive; . = no result given; [ ] = another dose, or the depositor's remark. In the library only some 7.3% were active in any assay of this set; here they are far more common. Unless noted, the call rests on the fitted dose curve; in most records, active means well fitted curve in the direction sought with a large enough effect; inconclusive means small, poorly fitted or top-dose-only effect, or another doubt; inactive means no such curve, though single readings can be large; an effect the other way counts as inactive or inconclusive. Potency means the concentration at half of the fitted maximal effect.

SMILES	SMN2 splice up	NPC1 promoter act	Rab9 prom act	ELG1 genotox	FLuc modulator	uPA surface inh
CCn1nc(C)c(CCN(C)C(=O)Nc2cc(Cl)ccc2C)c1C	.	.	.	.	-0.8%	.
COc1ccc(C(=O)/C=C/c2ccccc2)c(O)c1	-19.4%	?	?	-3.4%	6.01µM*	?
CCOc1cc(C2c3c(n[nH]c3C)C(=O)N2c2ccc(C)cc2)ccc1O (centres undefined)	3.8%	-1.2%	5.8%	6.4%	1.1%	-1.6%
Cc1cc(C)c(NC(=O)CSc2ncc3c(n2)-c2cc(Cl)ccc2N(C)S3(=O)=O)c(C)c1	.	.	.	.	-0.3%	.
CNc1ncc(C(=O)c2ccc(Cl)cc2)s1	12.6µM*	3.55µM*	2.82µM*	?	10.7µM*	-6.8%
Cn1c(-c2nonc2NC(=O)c2ccc(C(C)(C)C)cc2)nc2ccccc21	-2.4%	0.0%	-3.8%	-2.1%	-6.4%	.
COc1ccc2c(c1)O[C@H](c1ccc3c(c1)OCO3)[C@@H](O)C2=O	12.6µM*	20.8%	19.3%	-0.9%	?	-10.3%
CCCC(=O)Nc1cccc(NC(=O)c2ccc(C)c([N+](=O)[O-])c2)c1	.	-2.4%	4.6%	-2.1%	?	.
COC(=O)c1sccc1S(=O)(=O)N(CC(=O)NCc1ccc(C)cc1)c1ccc(Cl)cc1	.	.	.	.	-7.8%	.
COc1ccccc1CNS(=O)(=O)c1cc(C(=O)Nc2cccc(C(F)(F)F)c2)ccc1F	.	.	.	.	1.0%	.
Fc1ccc(CNc2ccccn2)cc1	.	7.7%	13.6%	4.7%	-29.5%	19.7%
CC1CC(=O)c2cnc(Nc3ccccc3)nc2C1 (centres undefined)	11.2µM*	3.16µM*	3.55µM*	5.8µM*	9.53µM*	.
O=C(Nc1ccc(N2CCOCC2)c(Cl)c1)c1ccccc1F	23.8%	3.16µM*	3.55µM*	5.17µM*	9.53µM*	-11.9%
CC(C)C(=O)Nc1nc2cc3c(cc2s1)OCO3	-7.1%	?	?	18.4µM*	13.5µM*	-25.3%
Fc1ccc(Nc2nc(-c3ccncc3)cs2)cc1	?	?	?	-1.2%	?	15.8%
O=C(Nc1ccc(N2CCCC2)c(Cl)c1)c1ccc(Br)o1	11.2µM*	3.55µM*	2.82µM*	?	5.36µM*	-3.0%
Cc1ccc(C(=O)Nc2ccc3c(c2)nc2n3CCSC2)cc1	.	0.708µM*	0.562µM*	?	2.69µM*	-7.6%
COc1cccc([C@@H]2Oc3ccc(Br)cc3C(=O)[C@H]2OC(=O)NS(=O)(=O)c2ccc(F)cc2)c1	12.1%	.	.	.	.	.
O=C(CCc1nc2ccccc2s1)OCC(=O)c1ccccc1	18.3%	14.1%	22.1%	13.3%	19µM*	1.4%
COc1ccc(C(=O)/C=C/c2cc(C(=O)O)cc3c2OCOC3)c(O)c1	.	-1.2%	-3.1%	16.0%	1.69µM*	1.9%
CCCCN(CCCC)c1ncnc2c1cnn2-c1cccc(C)c1	.	.	.	.	-8.3%	.
COc1cc(OC)c(C(=O)Oc2ccc3c(c2)OCO3)cc1OC	-14.2%	-0.8%	12.4%	-2.1%	-10.4%	-9.6%
O=C(NCCc1c[nH]c2ccccc12)c1ccccc1	.	?	?	?	?	-0.9%
O=Cc1ccc(OCc2ccccn2)cc1	15.8µM*	-0.9%	-2.6%	14.5%	?	-4.8%
O=C(NCCc1ccc(O)cc1)c1ccc(Cl)cc1	31.6µM*	?	?	?	12µM*	-1.6%
SMILES	SMN2 splice up	NPC1 promoter act	Rab9 prom act	ELG1 genotox	FLuc modulator	uPA surface inh
O=C(Nc1cccc(C(=O)O)c1)/C(=C/c1cccc([N+](=O)[O-])c1)NC(=O)c1cccc(Br)c1	.	.	.	.	.	-2.7%
CC(=O)c1ccc(NC(=S)Nc2cccc3ccccc23)cc1	.	5.3%	0.0%	10.4%	-2.1%	-23.1%
N/C(=N/OC(=O)c1cccc([N+](=O)[O-])c1)c1cccc([N+](=O)[O-])c1	0.4%	14.6%	11.8%	8.4%	?	-2.2%
CCc1ccc(C(=O)N/N=C(\C)c2ccncc2)s1	.	3.55µM*	3.16µM*	?	16.9µM*	-4.4%
CCNC(=O)CN(CCc1ccccc1)S(=O)(=O)c1ccc(OC)cc1	-16.6%	0.8%	3.0%	-1.3%	-1.3%	1.8%
COc1ccc(C=NNC(=S)Nc2ccc(F)cc2)cc1OC	.	.	.	.	.	-3.7%
Cc1occc1C(=O)Nc1ccccc1NC(=O)c1ccoc1C	.	.	.	.	.	2.3%
N/C(=N\OC(=O)c1ccccc1Cl)c1cccnc1	15.8µM*	3.55µM*	?	?	4.26µM*	-8.9%
Cc1ccc(/C=N\Nc2cn[nH]c(=O)c2Cl)cc1	17.9%	29.3%	?	20.6µM*	23.9µM*	.
CCOC(=O)C1=NNC(C(=O)c2ccccc2)C1c1ccc(C)cc1 (centres undefined)	.	1.1%	-1.1%	-0.5%	?	7.9%
Cc1ccc(C(=O)CCC(=O)Nc2ccccc2C)c(C)c1	.	11.9%	0.8%	2.6%	-13.7%	1.3%
CCOC(=O)c1n[nH]c(=O)c2ccccc12	.	-0.8%	3.1%	4.2%	-0.8%	3.4%
COc1cccc2cc(-c3nnc(-c4ccc(Cl)cc4)o3)c(=O)oc12	-0.5%	.	.	.	1.69µM*	.
COc1cccc(OC)c1C(=O)Nc1cccc(C(C)=O)c1	0.9%	-2.0%	2.6%	2.8%	2.6%	0.9%
C/C(=N\Nc1nc(C(C)(C)C)cs1)c1ccccc1	.	1.41µM*	1.12µM*	3.66µM*	2.13µM*	-27.1%
C/C=C\C=C/C(=O)Nc1cccc(C2=NOC3(C2)C[C@@H](C(N)=O)N(C(=O)CCCCC)C3)c1 (some centres undefined)	.	-39.4%	-5.1%	2.2%	13.5µM*	2.5%
COc1ccc(NC(=O)[C@H](C)NC(=O)C2CCN(S(=O)(=O)c3ccc(OC)cc3)CC2)cc1	.	-1.7%	-0.1%	0.0%	3.6%	-5.1%
CCN(C(=O)CSc1nc2ccccc2n1CC(=O)N1CCCC(C)C1)c1ccccc1 (centres undefined)	.	.	.	.	-4.3%	.
O=C(Nc1ccc(COc2ccccc2)cc1)Nc1cccc(C(=O)O)c1	.	?	2.82µM*	10.5%	0.849µM*	4.7%
Cc1ccccc1Oc1ccc(NC(=O)C2CC=CCC2C(=O)O)cc1 (centres undefined)	6.7%	-0.5%	-4.3%	-3.3%	0.9%	0.7%
CCSc1nnc(NC(=O)c2cccc(OCc3c(C)noc3C)c2)s1	-21.8%	4.1%	4.3%	-6.8%	?	-5.0%
CCc1ccc(-n2c(=O)c3cccnc3n2CC(=O)N(CC)c2cccc(C)c2)cc1	.	.	.	.	4.5%	.
CC(C)(C)c1ccc(C(=O)O/N=C(\N)c2ccccc2)cc1	.	-15.9%	-11.8%	?	0.757µM*	13.0%
